Each compound was assayed on Plasmodium falciparum (assay: GSK_TCMDC: Inhibition of Plasmodium falciparum 3D7 in whole red blood cells, using parasite LDH activity as an index of growth. Test compounds present at 2uM).
Assay type: functional

| SMILES | Inhibition [%] |
| --- | --- |
| CN1CCC(N2CCN(Cc3cccc(-c4ccc(-c5nc6cc(F)ccc6[nH]5)cc4)c3)CC2)CC1.O=C(O)C(F)(F)F | 100 |
| Cc1nnsc1C(=O)Nc1cccc(-c2csc(-c3nc4ccccc4[nH]3)c2)c1 | 94 |
| CCC(C)c1ccc(NC(=O)Nc2ccnc3ccccc23)cc1.Cl (centres undefined) | 98 |
| CN=C(NC)c1cccc(NC(=O)C=Cc2ccc(C=CC(=O)Nc3cccc(C(=NC)NC)c3)cc2)c1.Cl | 98 |
| O=C(Nc1cc(C(F)(F)F)cc(C(F)(F)F)c1)c1cccc([N+](=O)[O-])c1 | 93 |
| COc1ccc(CNCc2ccc(F)cc2)cc1-c1ccc(OC)c(S(=O)(=O)NCCN2CCCC2)c1.O=C(O)C(F)(F)F | 100 |
| COCCn1c(Sc2ncnc3sccc23)nc2ccccc21 | 95 |
| O=C(NCc1ccc(F)cc1)Nc1ccc(-c2cccc(-c3nc4cc(F)ccc4[nH]3)c2)cc1 | 100 |
| Cc1ccc(NC(=O)c2ccc3ncccc3c2)cc1OC1CCN(Cc2ccsc2)CC1.O=C(O)C(F)(F)F | 93 |
| COc1ccc(NC(=O)/C=C/c2ccc(Cl)c(Cl)c2)cc1N1CCN(C)CC1 | 90 |
| Cc1cc(N[C@@H](CC(C)C)C(=O)NCc2cccc(F)c2)nc(Nc2ccccc2)n1.O=C(O)C(F)(F)F | 100 |
| COc1cc(NC(=O)c2ccc(-c3ccccc3)cc2)ccc1OCCCN1CCC(c2ccccc2)CC1.Cl | 100 |
| Br.Cc1cc(C)c(CON2C(=N)N=C(N)NC2(C)C)cc1C | 92 |
| O=C(O)C(F)(F)F.OCCN1CCN(Cc2cccc(-c3cccc(-c4nc5cc(F)ccc5[nH]4)c3)c2)CC1 | 100 |

— ChEMBL document CHEMBL1157539, “Thousands of chemical starting points for antimalarial lead identification” (Nature, 2010)
